# Laboratory results as given in publication PMC4336329 (PLoS ONE, 2015).
# In all, about 310,000 compounds went through this assay and about 14,000 (4.5%) showed an effect of 50% or more. Effects have a minus sign here. Many of the other results were omitted from the sample, so strong results are more common in it than they were.
# Target: human ether-à-go-go-related gene (hERG) potassium channel (human, UniProt Q12809)
# Assay: primary screen, population patch clamp on CHO cells stably expressing hERG; higher = less effect of the substance
# 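Further: peak tail current of the secondary pulse compared with the same well before compound.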
# Sequence of human ether-à-go-go-related gene (hERG) potassium channel (Q12809 whole entry, looked up): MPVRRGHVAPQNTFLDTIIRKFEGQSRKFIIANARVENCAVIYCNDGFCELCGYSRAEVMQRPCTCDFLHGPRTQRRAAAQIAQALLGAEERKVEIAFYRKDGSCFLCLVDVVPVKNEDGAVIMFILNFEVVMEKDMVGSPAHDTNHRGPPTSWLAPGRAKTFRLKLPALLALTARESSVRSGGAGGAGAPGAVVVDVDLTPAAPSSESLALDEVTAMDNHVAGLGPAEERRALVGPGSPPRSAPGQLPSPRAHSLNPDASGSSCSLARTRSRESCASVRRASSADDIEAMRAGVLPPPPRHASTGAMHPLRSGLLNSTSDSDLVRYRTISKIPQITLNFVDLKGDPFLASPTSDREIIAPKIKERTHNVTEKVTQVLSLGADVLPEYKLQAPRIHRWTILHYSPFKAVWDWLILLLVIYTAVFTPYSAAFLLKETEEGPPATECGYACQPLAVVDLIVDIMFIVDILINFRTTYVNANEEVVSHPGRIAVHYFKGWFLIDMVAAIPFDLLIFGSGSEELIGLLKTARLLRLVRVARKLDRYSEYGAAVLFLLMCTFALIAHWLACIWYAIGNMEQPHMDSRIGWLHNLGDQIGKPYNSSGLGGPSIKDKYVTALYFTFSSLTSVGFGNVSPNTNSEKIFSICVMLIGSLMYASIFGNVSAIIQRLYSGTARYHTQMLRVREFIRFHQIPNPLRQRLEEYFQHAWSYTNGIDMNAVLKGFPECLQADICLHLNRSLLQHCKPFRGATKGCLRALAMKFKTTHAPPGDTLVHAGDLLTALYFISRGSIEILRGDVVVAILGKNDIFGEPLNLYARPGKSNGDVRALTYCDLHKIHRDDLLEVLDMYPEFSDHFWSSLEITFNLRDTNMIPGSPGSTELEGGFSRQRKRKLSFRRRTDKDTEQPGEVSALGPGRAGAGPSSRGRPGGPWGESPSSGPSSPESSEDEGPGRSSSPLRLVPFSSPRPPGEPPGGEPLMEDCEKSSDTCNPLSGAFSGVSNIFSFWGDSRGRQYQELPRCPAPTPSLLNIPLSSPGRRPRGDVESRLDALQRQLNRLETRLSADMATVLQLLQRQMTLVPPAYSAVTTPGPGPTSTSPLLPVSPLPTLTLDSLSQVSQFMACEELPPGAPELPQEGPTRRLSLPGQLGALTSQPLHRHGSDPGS
row,SMILES,"hERG current change (%, negative = inhibition) at 10uM"
1,COc1ccccc1OCC(=O)OCC(=O)Nc1ncc(Cl)cc1Cl,12.8%
2,O=C(O)c1ccccc1C(=O)c1ccc(N2CCCC2)c([N+](=O)[O-])c1,13.8%
3,O=C(COC(=O)c1ccco1)NCc1cccs1,12.4%
4,Cc1cc(C(=O)CN2CCN(CC(=O)Nc3ccc(F)cc3)CC2)c(C)n1C1CC1,-74.5%
5,Cc1c(C(=O)N/N=C/c2ccoc2)cccc1[N+](=O)[O-],9.67%
6,CC(=O)NC1CC2CCC(C1)N2Cc1ccc(C)cc1 (stereo not shown),-25.4%
7,CSc1ccc(C(=O)C2CCCN(Cc3cccnc3)C2)cc1 (stereo not shown),-53%
8,Cn1ncc([N+](=O)[O-])c1C(=O)Nc1ccn(Cc2ccccc2F)n1,-9.33%
9,NC(=O)C(c1ccc(Sc2ccccc2)nn1)c1ccc(Cl)cc1Cl (stereo not shown),-43.9%
10,Cc1cc(C)c2sc(N(CCCN(C)C)C(=O)c3ccc(S(=O)(=O)N(C)Cc4ccccc4)cc3)nc2c1.Cl,-13.5%
11,Cc1csc(NC(=O)CSc2nnc3ncccn23)n1,-14.3%
12,O=C(COc1ccccc1)N1CCN(S(=O)(=O)c2ccc(Cl)cc2)CC1,-2.27%
13,COc1ccc(-c2nnn(Cc3nc(N)nc(N4CCOCC4)n3)n2)cc1OC,-0.202%
14,Cc1nn(Cc2ccc(Cl)cc2)c2sc(C(=O)OCC(N)=O)cc12,-52.1%
15,CCC(C)N(C(=O)COC(=O)CNC(=O)c1ccccc1F)C1CCS(=O)(=O)C1 (stereo not shown),4.36%
16,CCCN(CCC)CCCNC(=O)c1cn(CC)c2ccc(S(=O)(=O)N3CCc4ccccc4C3)cc2c1=O,-69.9%
17,CC(=O)Nc1cccc(NC(=O)CSc2ccc(-c3ccco3)nn2)c1,0.763%
18,COc1ccc(CCNC(=O)c2cc(S(=O)(=O)N(C)C)ccc2N2CCCC2)cc1,4.26%
19,CC1CCN(S(=O)(=O)c2ccc3c(c2)N(CC(=O)NCCCN2CCCCC2C)C(=O)CS3)CC1 (stereo not shown),0.668%
20,O=C(CCCCn1c(=O)c2ccccc2n(Cc2ccccc2F)c1=O)NC1CCN(Cc2ccccc2)CC1,-9.04%
21,COCCOC1CCN(Cc2cn(Cc3ccccc3)nc2-c2cc3ccccc3o2)CC1,-67%
22,CN(C)S(=O)(=O)c1ccc(C(=O)NCc2nc3ccccc3s2)cc1,1.24%

row,SMILES,"hERG current change (%, negative = inhibition) at 10uM"
1,CCN1CCN(c2ccc(N3CCN(S(=O)(=O)c4cc([N+](=O)[O-])ccc4C)CC3)nn2)CC1,-54.4%
2,CC(/C=C/c1ccc2c(c1)OCO2)=N\NC(=O)c1ccccc1,10.3%
3,Cc1cccc(OCC(=O)N2CCN(C(=O)Cc3ccccc3)CC2)c1,-13.2%
4,O=C(Nc1cc(=O)[nH]c2ncnn12)c1ccccc1Cl,1.15%
5,COc1ccc(N2CC(O)(c3ccc(OC(F)F)cc3)[N+]3=C2CCCC3)cc1.[Br-] (stereo not shown),-70%
6,CCOC(=O)N1CCN(CCC(=O)c2ccc(Cl)cc2)CC1.Cl,-40.9%
7,COc1ccc(-c2ccnc3ncnn23)cc1,-9.61%
8,CCOC(=O)N1CCN(C(=O)c2sc3nc(-c4ccc(F)cc4)cn3c2C)CC1,-62.1%
9,CN(C)CC(C)(C)CNC(C(=O)Nc1ccc(Cl)cc1C(F)(F)F)c1ccccc1 (stereo not shown),-76.9%
10,Cc1ccc2c(c1)c1nnc(SCC(=O)N3CCCc4ccccc43)nc1n2CC(=O)O,20.2%
11,Cc1cccc(C)c1NC(=O)CN1C(=O)COc2ccccc21,10.5%
12,COC(=O)c1ccc2nc(C)c(C)nc2c1,15.8%
13,Nc1cncc(C(=O)O)c1 [26671297],4.06%
14,O=C(Cn1nc(Cc2ccncc2)c2ccccc2c1=O)N1CCc2ccccc2C1,-44.4%
15,CC1CCCN(CCCNC(=O)c2nn(C)c3c2CS(=O)(=O)c2ccccc2-3)C1 (stereo not shown),-39.8%
16,COc1ncccc1C(=O)N1CCCC(C(=O)c2cc(F)ccc2F)C1 (stereo not shown),-9.02%
17,Cc1cc(S(=O)(=O)Nc2cccc(C(=O)O)c2)c(C)c(S(=O)(=O)c2ccc(Cl)cc2)c1,18.8%
18,O=C(CN1C(=O)c2cccnc2Oc2ccc(Cl)cc21)NC1CCCCC1,-13.1%
19,CC(=O)c1c(C)[nH]c(C(=O)COC(=O)COc2ccccc2F)c1C,-3.3%
20,O=C(CN1CCN(c2ccccn2)CC1)Nc1cc(C(F)(F)F)ccc1Cl,-3.6%
21,COc1ccc(CN2CCC(C(N)=O)CC2)cc1OCc1ccccc1.O=C(O)C(=O)O,-19.1%
